# Measurements taken from ChEMBL document CHEMBL1961873, “Compounds: GSK PKIS; Assays: Nanosyn kinase panel” (2012).
# Experiments:
# [1] = biological target: Casein kinase I isoform gamma-2 (Homo sapiens) (UniProt P78368); conditions: at 1 µM
# [2] = biological target: Casein kinase I isoform gamma-3 (Homo sapiens) (UniProt Q9Y6M4); conditions: at 0.1 µM
# [3] = biological target: Casein kinase I isoform gamma-3 (Homo sapiens) (UniProt Q9Y6M4); conditions: at 1 µM
# [4] = biological target: Cyclin-dependent kinase 1 (Homo sapiens) (UniProt P06493); conditions: at 0.1 µM
# Sequence of Cyclin-dependent kinase 1 (Homo sapiens) (P06493 whole entry, looked up): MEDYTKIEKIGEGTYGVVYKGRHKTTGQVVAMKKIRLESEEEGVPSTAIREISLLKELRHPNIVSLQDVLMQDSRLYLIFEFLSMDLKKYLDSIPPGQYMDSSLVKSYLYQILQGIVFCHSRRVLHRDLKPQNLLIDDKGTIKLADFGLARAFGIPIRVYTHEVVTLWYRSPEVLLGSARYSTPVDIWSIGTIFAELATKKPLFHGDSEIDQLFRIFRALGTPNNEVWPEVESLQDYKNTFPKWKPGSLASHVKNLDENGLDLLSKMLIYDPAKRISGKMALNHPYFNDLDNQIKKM
# [5] = biological target: Cyclin-dependent kinase 1 (Homo sapiens) (UniProt P06493); conditions: at 1 µM
# [6] = biological target: Cyclin-dependent kinase 2 (Homo sapiens) (UniProt P24941); conditions: at 0.1 µM
# [7] = biological target: Cyclin-dependent kinase 2 (Homo sapiens) (UniProt P24941); conditions: at 1 µM
# [8] = biological target: Cyclin-dependent kinase 2 (Homo sapiens) (UniProt P24941); conditions: at 0.1 µM; remark: listed apart in the source
# [9] = biological target: Cyclin-dependent kinase 2 (Homo sapiens) (UniProt P24941); conditions: at 1 µM; remark: listed apart in the source
# [10] = biological target: T1, CDK3/Cyclin E (Homo sapiens) (UniProt P24864+Q00526); conditions: at 0.1 µM
# T1 sequence (P24864 whole entry, looked up): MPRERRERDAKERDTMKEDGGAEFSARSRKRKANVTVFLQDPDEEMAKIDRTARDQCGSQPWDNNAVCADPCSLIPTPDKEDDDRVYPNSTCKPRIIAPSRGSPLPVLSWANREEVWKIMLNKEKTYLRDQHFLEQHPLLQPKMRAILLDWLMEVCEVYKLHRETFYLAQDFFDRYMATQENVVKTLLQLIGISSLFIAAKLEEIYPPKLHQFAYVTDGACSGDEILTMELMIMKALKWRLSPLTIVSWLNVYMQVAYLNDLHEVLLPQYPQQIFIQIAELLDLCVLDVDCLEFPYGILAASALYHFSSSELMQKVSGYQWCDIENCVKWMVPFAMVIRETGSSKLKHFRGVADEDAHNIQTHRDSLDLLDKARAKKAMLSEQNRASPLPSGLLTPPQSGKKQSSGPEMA
# T1 sequence (Q00526 whole entry, looked up): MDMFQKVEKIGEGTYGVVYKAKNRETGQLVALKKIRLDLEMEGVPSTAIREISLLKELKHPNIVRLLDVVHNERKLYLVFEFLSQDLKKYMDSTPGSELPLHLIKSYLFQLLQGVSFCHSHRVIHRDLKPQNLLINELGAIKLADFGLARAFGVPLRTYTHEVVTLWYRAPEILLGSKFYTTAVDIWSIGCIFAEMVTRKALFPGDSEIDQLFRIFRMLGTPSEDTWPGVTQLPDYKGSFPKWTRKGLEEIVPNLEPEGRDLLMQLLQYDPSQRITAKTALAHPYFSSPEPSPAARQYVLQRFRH
# [11] = biological target: T1, CDK3/Cyclin E (Homo sapiens); conditions: at 1 µM
# [12] = biological target: Cyclin-dependent kinase 4 (Homo sapiens) (UniProt P11802); conditions: at 0.1 µM
# Sequence of Cyclin-dependent kinase 4 (Homo sapiens) (P11802 whole entry): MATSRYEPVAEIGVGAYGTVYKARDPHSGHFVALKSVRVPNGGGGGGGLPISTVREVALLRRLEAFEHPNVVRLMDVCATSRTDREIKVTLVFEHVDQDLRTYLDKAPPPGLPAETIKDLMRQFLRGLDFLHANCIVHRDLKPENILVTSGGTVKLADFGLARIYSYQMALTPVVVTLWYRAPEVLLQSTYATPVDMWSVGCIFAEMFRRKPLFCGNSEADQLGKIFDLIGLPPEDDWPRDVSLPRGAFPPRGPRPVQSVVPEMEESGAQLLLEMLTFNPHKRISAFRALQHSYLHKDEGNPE
# [13] = biological target: Cyclin-dependent kinase 4 (Homo sapiens) (UniProt P11802); conditions: at 1 µM
# [14] = biological target: Cyclin-dependent kinase 5 (Homo sapiens) (UniProt Q00535); conditions: at 0.1 µM
# Sequence of Cyclin-dependent kinase 5 (Homo sapiens) (Q00535 whole entry, looked up): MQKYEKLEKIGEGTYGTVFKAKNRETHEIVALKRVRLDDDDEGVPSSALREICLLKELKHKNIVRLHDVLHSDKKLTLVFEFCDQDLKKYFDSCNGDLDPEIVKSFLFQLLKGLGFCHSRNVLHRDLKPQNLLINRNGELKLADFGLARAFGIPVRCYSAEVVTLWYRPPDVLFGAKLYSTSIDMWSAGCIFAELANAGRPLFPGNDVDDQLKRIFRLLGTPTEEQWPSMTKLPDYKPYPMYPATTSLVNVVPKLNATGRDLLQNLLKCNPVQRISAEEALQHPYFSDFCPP
# [15] = biological target: Cyclin-dependent kinase 5 (Homo sapiens) (UniProt Q00535); conditions: at 1 µM
# [16] = biological target: Cyclin-dependent kinase 6 (Homo sapiens) (UniProt Q00534); conditions: at 0.1 µM
# Sequence of Cyclin-dependent kinase 6 (Homo sapiens) (Q00534 whole entry): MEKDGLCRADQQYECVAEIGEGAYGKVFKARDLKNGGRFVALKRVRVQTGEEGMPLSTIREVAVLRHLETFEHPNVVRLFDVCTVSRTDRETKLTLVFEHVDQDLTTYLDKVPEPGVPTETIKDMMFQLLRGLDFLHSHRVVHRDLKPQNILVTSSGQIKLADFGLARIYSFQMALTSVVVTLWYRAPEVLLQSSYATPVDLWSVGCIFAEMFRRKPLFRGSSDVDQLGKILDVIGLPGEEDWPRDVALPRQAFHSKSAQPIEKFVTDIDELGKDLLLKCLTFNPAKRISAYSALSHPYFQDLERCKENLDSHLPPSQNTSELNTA
# [17] = biological target: Cyclin-dependent kinase 6 (Homo sapiens) (UniProt Q00534); conditions: at 1 µM
# [18] = biological target: Dual specificity protein kinase CLK2 (Homo sapiens) (UniProt P49760); conditions: at 0.1 µM
# Sequence of Dual specificity protein kinase CLK2 (Homo sapiens) (P49760 whole entry, looked up): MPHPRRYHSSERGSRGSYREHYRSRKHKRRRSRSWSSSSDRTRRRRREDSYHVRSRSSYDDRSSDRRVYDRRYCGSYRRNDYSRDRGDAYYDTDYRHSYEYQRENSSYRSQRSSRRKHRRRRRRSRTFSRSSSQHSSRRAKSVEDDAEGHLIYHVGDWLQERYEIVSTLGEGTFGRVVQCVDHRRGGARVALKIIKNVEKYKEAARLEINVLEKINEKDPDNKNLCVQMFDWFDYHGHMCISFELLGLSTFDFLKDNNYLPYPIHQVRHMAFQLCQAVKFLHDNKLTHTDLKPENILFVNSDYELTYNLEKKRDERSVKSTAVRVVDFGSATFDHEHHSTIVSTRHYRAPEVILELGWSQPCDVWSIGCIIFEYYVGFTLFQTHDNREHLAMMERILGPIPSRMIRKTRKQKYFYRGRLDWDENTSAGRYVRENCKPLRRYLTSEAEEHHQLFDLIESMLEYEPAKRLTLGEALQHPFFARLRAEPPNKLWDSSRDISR
# [19] = biological target: Dual specificity protein kinase CLK2 (Homo sapiens) (UniProt P49760); conditions: at 1 µM
# [20] = biological target: Dual specificity protein kinase CLK3 (Homo sapiens) (UniProt P49761); conditions: at 0.1 µM
# Sequence of Dual specificity protein kinase CLK3 (Homo sapiens) (P49761 whole entry, looked up): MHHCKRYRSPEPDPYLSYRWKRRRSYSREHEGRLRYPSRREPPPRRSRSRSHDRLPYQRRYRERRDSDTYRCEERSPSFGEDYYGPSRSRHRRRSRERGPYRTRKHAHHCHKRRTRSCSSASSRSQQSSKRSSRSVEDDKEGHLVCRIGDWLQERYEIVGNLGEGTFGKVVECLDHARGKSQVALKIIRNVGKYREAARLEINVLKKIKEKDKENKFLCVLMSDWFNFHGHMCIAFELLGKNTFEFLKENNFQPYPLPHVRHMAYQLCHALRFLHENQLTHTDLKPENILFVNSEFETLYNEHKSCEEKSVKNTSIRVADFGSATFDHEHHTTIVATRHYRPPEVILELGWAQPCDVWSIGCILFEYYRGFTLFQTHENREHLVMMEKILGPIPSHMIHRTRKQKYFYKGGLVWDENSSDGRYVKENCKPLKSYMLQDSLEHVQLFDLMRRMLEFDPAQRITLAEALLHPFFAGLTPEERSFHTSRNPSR
# Sequence of Casein kinase I isoform gamma-2 (Homo sapiens) (P78368 whole entry, looked up, canonical isoform): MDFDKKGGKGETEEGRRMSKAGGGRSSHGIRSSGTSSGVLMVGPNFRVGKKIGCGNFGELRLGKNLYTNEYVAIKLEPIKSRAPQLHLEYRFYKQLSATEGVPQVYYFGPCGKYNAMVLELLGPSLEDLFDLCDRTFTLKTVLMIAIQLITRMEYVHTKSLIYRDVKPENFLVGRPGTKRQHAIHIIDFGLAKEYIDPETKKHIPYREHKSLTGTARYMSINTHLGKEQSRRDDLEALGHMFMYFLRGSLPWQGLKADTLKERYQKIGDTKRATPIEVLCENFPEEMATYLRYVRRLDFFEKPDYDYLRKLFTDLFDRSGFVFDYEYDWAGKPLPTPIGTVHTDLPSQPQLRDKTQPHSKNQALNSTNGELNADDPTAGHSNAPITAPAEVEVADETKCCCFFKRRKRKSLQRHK
# Sequence of Casein kinase I isoform gamma-3 (Homo sapiens) (Q9Y6M4 whole entry, looked up, canonical isoform): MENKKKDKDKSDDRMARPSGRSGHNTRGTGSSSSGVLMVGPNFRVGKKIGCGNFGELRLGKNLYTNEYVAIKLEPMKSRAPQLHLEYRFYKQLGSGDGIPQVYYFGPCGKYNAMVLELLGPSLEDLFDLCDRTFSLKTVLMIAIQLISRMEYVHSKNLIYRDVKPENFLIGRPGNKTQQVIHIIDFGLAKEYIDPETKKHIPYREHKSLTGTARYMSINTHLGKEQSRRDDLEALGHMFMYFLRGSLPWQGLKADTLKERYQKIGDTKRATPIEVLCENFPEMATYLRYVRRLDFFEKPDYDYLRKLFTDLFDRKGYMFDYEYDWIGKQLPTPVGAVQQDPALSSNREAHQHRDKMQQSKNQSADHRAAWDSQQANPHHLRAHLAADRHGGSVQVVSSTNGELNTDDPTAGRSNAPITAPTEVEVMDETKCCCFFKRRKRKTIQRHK
SMILES,inhibition [1] [%],inhibition [2] [%],inhibition [3] [%],inhibition [4] [%],inhibition [5] [%],inhibition [6] [%],inhibition [7] [%],inhibition [8] [%],inhibition [9] [%],inhibition [10] [%],inhibition [11] [%],inhibition [12] [%],inhibition [13] [%],inhibition [14] [%],inhibition [15] [%],inhibition [16] [%],inhibition [17] [%],inhibition [18] [%],inhibition [19] [%],inhibition [20] [%]
Fc1ccc(-c2c(-c3ccncc3)nc3n2CCS3)cc1,-0.73,-3.04,-1.19,-4.51,-4.05,-1.82,-3.21,-1.42,0.06,2.29,-3.24,-2.5,-1.15,-3.5,-3.63,-6.1,-2.27,0.14,0.05,-2.3
Cc1ccc(C(=O)NC(C)C)cc1-c1ccc(C(=O)NCC2CC2)cc1,-3.47,-2.79,-1.44,0.57,2.57,0.33,-0.04,-0.92,0.52,1.57,-1.55,-0.49,0.6,0.55,2.73,-1.81,-0.75,-1.1,-0.78,-0.64
O=C(NCC1CC1)c1ccc(-c2cccc(C(=O)NC3CC3)c2)cc1,2.47,0.19,2.3,-0.46,1.27,1.17,9.03,2.3,2.72,-0.72,2.64,2.46,2.18,0.16,0.99,5.87,-0.5,-0.19,1.77,0.44
Fc1ccc(-c2nc3n(c2-c2ccncc2)CCS3)cc1,4.78,0.7,8.82,-2.26,-3.55,-1.04,1.08,0.41,0.29,4.27,-2.73,-1.97,-0.8,-2.49,-2.61,-7.51,-1.4,1.78,0.05,-1.51
COC(=O)Nc1nc2ccc(Sc3ccc(NC(=O)Nc4cc(C(F)(F)F)ccc4F)cc3)cc2[nH]1,1.01,0.1,0.39,0.09,3.86,-0.08,6.71,0.48,0.81,-0.31,0.64,-4.86,1.81,0.21,1.9,7.92,2.22,1.38,-0.84,0.48
COc1cc(Nc2ncc3c(C)nc(-c4cccc(Oc5ccccc5)c4)n3n2)cc(OC)c1OC,3.44,1.22,5.12,-0.4,0.45,2.04,2.37,0.75,3.13,0.34,3.12,0.68,1.99,0.07,1.06,2.92,3.25,0.86,3.28,0.71
CN(c1ccc(NC(=O)Nc2c(Cl)cccc2Cl)cc1)c1ccnc(Nc2cccc(CS(C)(=O)=O)c2)n1,0.63,1.67,-1.25,0.58,3.72,3.62,12.2,-0.54,2.62,0.7,-0.7,-0.86,-0.25,0.43,1.99,3.57,-0.75,3.63,5.49,-0.2
COc1ccc(-c2ccc3c(NC(=O)C4CC4)n[nH]c3n2)cc1,1.22,1.89,2.61,0.44,4.03,1.61,10.7,1.4,4.59,2.19,3.03,1.65,11.4,0.42,2.12,5.98,38,0.68,1.56,0.83
CS(=O)(=O)CCNCc1cc(-c2cc3c(Nc4ccc(OCc5cccc(F)c5)c(Cl)c4)ncnc3s2)cs1,4.61,3.07,1.92,2.55,0.45,3.05,1.47,1.9,4.94,-3.37,-0.74,2.57,4.29,0.44,0.56,-2.32,-0.13,2.41,2.14,2.21
FC(F)(F)c1cccc(Nc2nccc(-c3cnn4nc(-c5ccccc5)ccc34)n2)c1,2.62,1.84,2.44,0.56,4.07,1.41,13.5,3.41,26.4,-1.25,2.5,1.39,5.84,0.4,3.29,0.39,2.53,57.2,92.1,1.66
CCc1ccc(Oc2nccc(-c3c(-c4ccc(F)cc4)ncn3C3CCNCC3)n2)cc1,11.5,6.23,30,2.36,2.02,3.63,2.75,2.03,2.75,-2.23,-3.4,1.49,2.34,0.94,2.25,-3.34,-4.3,1.29,3.58,0.96
O=C(Nc1ccc(Oc2ccc3[nH]c(NC(=O)c4ccccc4)nc3c2)cc1)Nc1cc(C(F)(F)F)ccc1F,2.09,1.5,2.93,0.28,3.27,0.68,4.24,2.28,4.67,1.65,-1.42,3.17,4.9,0.47,3.03,2.76,4.46,0.71,1.05,1.59
Fc1ccc(-c2ncn(C3CCNCC3)c2-c2ccnc(Oc3ccc(F)c(F)c3)n2)cc1,1.91,-0.68,1.74,-1.46,2.42,-1.17,-0.54,3.33,6.4,-1.06,-1.08,0.19,3.54,1.99,3.94,-4.37,-0.06,0.86,-0.42,-3.62
O=C1Nc2ccccc2/C1=C/Nc1ccc(-n2cncn2)cc1,8.25,2.62,5.16,1.97,10.6,2.39,13.3,6.28,22.2,7.69,16.1,9.53,25.2,3.62,21.5,18,66.2,4.14,21.6,0.91
COc1ccc2cc(-c3c(-c4ccncc4)nc(-c4ccc([S+](C)[O-])cc4C)n3C)ccc2c1 (stereo not given),-0.3,-1.01,-1.93,0.98,3.25,0.63,-1.45,1.09,1.29,-1.08,0.89,2.2,5.75,0.73,2.04,2.45,4.45,1.09,1.03,0.64
CN(C)CCOc1ccc(-c2cc(-c3ccc4c(c3)CCC4=NO)c(-c3ccncc3)o2)cc1,-0.77,-0.76,-0.08,0.53,1.85,-0.07,0.53,-0.38,0.33,-2.82,-0.71,-0.67,1.69,0.66,0.57,-3.52,-0.6,0.73,-1.28,-0.3
Fc1ccc(-c2ncn(C3CCNCC3)c2-c2ccnc(Oc3ccc(Oc4ccccc4)cc3)n2)cc1,14.6,7.8,26.3,1.88,2.92,3.49,4.28,2.95,4.3,-3.73,-1.29,4.1,3.52,0.97,1.86,-6.79,-6.24,2.06,4.62,0.9
COc1ccc2cc(-c3c(-c4ccncc4)nc(-c4ccc(S(C)(=O)=O)cc4C)n3C)ccc2c1,4.03,3.31,2.13,1.11,1.69,2.79,-7.25,3.25,2.47,5.76,-3.73,3.77,4.56,0.42,-0.58,0.01,1.21,0.85,-1.59,1.66
C[C@@H](Oc1cc(-n2cnc3ccc(OCC4CCN(C)CC4)cc32)sc1C(N)=O)c1ccccc1Cl,7.87,3.89,5.6,1.74,3.79,3.1,4.03,2.66,5.46,-2.62,-1.61,2.79,7.39,1.33,3.11,0.41,0.37,1.46,7.9,1.64
NS(=O)(=O)c1ccc(N/N=C2\C(=O)Nc3ccc(-c4cnco4)cc32)cc1,0.36,-3.27,0.29,32.6,66.8,85.8,94.4,67.2,74.7,50,89.2,6.57,42,50.2,71.8,9.49,50.3,5.36,35.9,-3.12
CS(=O)(=O)CCNCc1ccc(-c2ccc3ncnc(Nc4ccc(OCc5ccccc5)c(Br)c4)c3c2)o1,-0.24,-0.8,-2.02,-4.43,-2.83,-2.31,-1.03,-1.96,-0.05,-2.03,-3.92,-1.53,-0.83,-3.53,-2.4,-4.44,-4.65,1.39,-1.17,-3.26
NC(=O)c1cc(-c2ccncc2)cc(-c2ccccc2)c1N,4.95,4.56,4.47,-0.45,1.56,2.79,5.38,4.07,3.97,4.6,-0.18,2.8,2.69,0.58,0.44,-1.43,2.3,1.45,1.33,1.22
COc1cc(Nc2ncc(-c3ccccc3)o2)cc(OC)c1OC,-0.69,-0.27,-0.18,0.44,6.1,0.56,9.21,0.79,6.45,0.2,5.95,0.45,1.93,0.52,6.19,0.43,3.26,0.35,3.33,0.69
Cc1ccc(C(=O)NC2CCC2)cc1-c1ccc(C(=O)NCC2CC2)cc1,2.95,2.2,2.4,0.42,1.39,2.38,0.45,2.25,3.3,2.79,-2.09,2.48,3.14,0.96,1.18,-2.65,1.04,0.82,1.37,1.37
C/C(Nc1ccc(S(N)(=O)=O)cc1)=C1/C(=O)Nc2ccccc21,18.7,-1.23,19.1,0.68,14.5,7.75,56,8.8,48.1,9.17,50.1,3.5,32,8.67,44.7,37,74.7,0.33,2.45,-0.03
Cc1nnc(-c2ccc(C)c(-c3ccc(C(=O)NCc4ccc(Cl)cc4)cc3)c2)o1,1.06,-1.5,-0.65,-3.13,-1.46,-1.4,-2.99,0.91,0.03,4.6,-2.98,-0.53,0.24,-2.39,-4.02,-7.02,-4.88,-0.33,0.92,-1.37
COc1cc(C)c(N(C)C(=O)CN(C)C)cc1Nc1nc(Nc2cccc(F)c2C(N)=O)c2cc[nH]c2n1,10.4,-0.15,26.6,-4.66,-4.18,-3.41,1.23,-2.41,-2.88,-0.03,0.55,-3.32,-2.23,-3.87,-4.34,-3.28,-2.66,2.65,12.6,-5.35
